Source: PubChem BioAssay (Tox21)
Results filed as inconclusive are left out. Where a call stands in place of a potency, no number is given. Calls of active or inactive are those of the source. Unless noted, calls follow the shape of the dose curve; as a rule, active = well fitted curve in the direction sought with a large enough effect in the repeat runs; inconclusive = weak or mixed curves; inactive = no such curve, though single readings can be large; an effect the other way counts as inactive or inconclusive.

Tests used:
[1] = qHTS assay to identify small molecule antagonists of the glucocorticoid receptor (GR) signaling pathway - cell viability counter screen (AID 720693); details: GR-bla HeLa viability, CellTiter-Glo luminescence, 18 h, with 5 nM dexamethasone present; series mostly up to 58.5 µM; also: nearly all actives have a fitted effect of over 55% in size
[2] = qHTS assay for identifying genotoxic compounds that show differential cytotoxicity against isogenic chicken DT40 cell lines with known DNA damage response pathways - wild type cell line (AID 743012); details: DT40 wild type chicken cells viability, CellTiter-Glo, 40 h; series mostly up to 68.4 µM; also: nearly all actives have a fitted effect of over 60% in size; also: potency is read from the fitted curve at half-maximal effect
How it was run: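 300 wt DT40 cells/well; cpd (DMSO) pintool-transferred after ~0.5 h at 37 C/5% CO2; 40 h incubation; CellTiter-Glo added, 30 min RT; luminescence read.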

[3] = qHTS assay for identifying genotoxic compounds that show differential cytotoxicity against isogenic chicken DT40 cell lines with known DNA damage response pathways - Rad54/Ku70 mutant cell line (AID 743015); details: DT40 Rad54/Ku70 mutant viability, CellTiter-Glo, 40 h; series mostly up to 66.8 µM; also: nearly all actives have a fitted effect of over 60% in size; also: potency is read from the fitted curve at half-maximal effect
[4] = qHTS assay to identify small molecule antagonists of the androgen receptor (AR) signaling pathway - cell viability counter screen (AID 743033; also: nearly all actives have a fitted effect of over 45% in size); details: AR-bla HEK293 viability, CellTiter-Glo luminescence, 16 h; series mostly up to 58.5 µM
[5] = qHTS assay to identify small molecule antagonists of the androgen receptor (AR) signaling pathway using the MDA cell line - cell viability counter screen (AID 743041; also: nearly all actives have a fitted effect of over 45% in size); details: MDA-kb2 viability, CellTiter-Fluor, 16 h, cells co-treated with R1881 androgen agonist; series mostly up to 70.3 µM
How it was run: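 Compound exposure lasted 16 h at 37C in MDA-kb2 AR-luc cells stimulated with R1881. Protease-based CellTiter-Fluor reagent was applied for the final 30 min and fluorescence measured.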

[6] = qHTS assay to identify small molecule antagonists of the thyroid receptor (TR) signaling pathway - cell viability counter screen (AID 743064); details: GH3.TRE-Luc viability, CellTiter-Fluor, 24 h; series mostly up to 70.3 µM; also: nearly all actives have a fitted effect of over 50% in size
How it was run: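 In-well cytotoxicity read by CellTiter-Fluor (30 min, 37 C) following 23.5 h exposure of GH3 cells bearing a TRE-luciferase sensor. Compounds were added alongside 1 nM (final) T3 to drive TR transactivation.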

[7] = test system: thyroid hormone receptor (rat, GH3 cells); test: qHTS assay to identify small molecule agonists of the thyroid receptor (TR) signaling pathway (AID 743066; calls by dose curve); details: GH3.TRE-Luc cells, TR agonist luciferase, 24 h; series mostly up to 83.9 µM
[8] = qHTS assay to identify small molecule antagonists of the estrogen receptor alpha (ER-alpha) signaling pathway - cell viability counter screen (AID 743074; calls by dose curve; also: nearly all actives have a fitted effect of over 45% in size); details: ERalpha-bla HEK293 viability, CellTiter-Glo luminescence, 18 h; series mostly up to 69.4 µM
[9] = qHTS assay to identify small molecule antagonists of the estrogen receptor alpha (ER-alpha) signaling pathway using the BG1 cell line - cell viability counter screen (AID 743081); details: BG1Luc4E2 viability, CellTiter-Fluor, 22 h; series mostly up to 70.3 µM;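 also: compound given together with 17beta-estradiol as the ER stimulus; nearly all actives have a fitted effect of over 45% in size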
[10] = qHTS assay for identifying genotoxic compounds that show differential cytotoxicity against isogenic chicken DT40 cell lines with known DNA damage response pathways - Rev3 mutant cell line (AID 743014); details: chicken DT40 Rev3-/- viability, CellTiter-Glo, 40 h; series mostly up to 68.4 µM; also: nearly all actives have a fitted effect of over 55% in size
[11] = qHTS assay to identify small molecule antagonists of the thyroid receptor (TR) signaling pathway (AID 743065); details: GH3.TRE-Luc, T3-stimulated luciferase inhibition, 23.5 h; series mostly up to 70.3 µM; also: nearly all actives have a fitted effect of over 55% in size; also: potency is read from the fitted curve at half-maximal effect
How it was run: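 GH3.TRE-Luc rat pituitary cells (two TREs driving luciferase) were dosed with compound, then stimulated with 1 nM T3 (final) for 23.5 h at 37 C. ONE-Glo luminescence was the read-out, with CellTiter-Fluor fluorescence as the cytotoxicity counter-screen.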

[12] = target: Estrogen receptor (Homo sapiens) (UniProt P03372); test: qHTS assay to identify small molecule antagonists of the estrogen receptor alpha (ER-alpha) signaling pathway (AID 743069; active = well fitted curve in the direction sought with a large enough effect in the signal ratio in the repeat runs, not every such curve was filed as active; the % refers to the signal ratio); details: HEK293 ER-alpha-UAS-bla, beta-lactamase ratio, antagonist mode; series mostly up to 69.4 µM
How it was run: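 In this cell-based reporter format, GripTite HEK293 cells harbouring ER-alpha-UAS-bla were grown overnight with 2% charcoal-stripped FBS, dosed with DMSO-dissolved compounds, then challenged with 17beta-estradiol. After 18 hr at 37C, beta-lactamase activity was detected by FRET fluorescence.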

[13] = target: Estrogen receptor (Homo sapiens) (UniProt P03372); test: qHTS assay to identify small molecule agonists of the estrogen receptor alpha (ER-alpha) signaling pathway (AID 743075; calls by dose curve); details: HEK293 ER-alpha-UAS-bla, beta-lactamase FRET ratio, 18 h; series mostly up to 70.1 µM
[14] = target: Estrogen receptor (Homo sapiens) (UniProt P03372); test: qHTS assay to identify small molecule agonists of the estrogen receptor alpha (ER-alpha) signaling pathway using the BG1 cell line (AID 743079); details: BG1Luc4E2 cells, ERE-luciferase agonist, 22 h; series mostly up to 70.3 µM; also: nearly all actives have a fitted effect of over 20% in size
[15] = qHTS assay to identify small molecule antagonists of the estrogen receptor alpha (ER-alpha) signaling pathway using the BG1 cell line (AID 743080; calls by dose curve;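 also: BG1 cells stimulated with 17beta-estradiol alongside compound; nearly all actives have a fitted effect of over 25% in size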); details: BG1Luc4E2 ERE-luciferase antagonist mode, luminescence; series mostly up to 70.3 µM
How it was run: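 Endogenous full-length ER-alpha in BG1-Luc-4E2 cells drives a stably integrated 4×ERE luciferase gene; compounds were tested against 17beta-estradiol over 21.5 h, with luminescence and multiplexed viability fluorescence recorded.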

Aromatase (Homo sapiens) = Aromatase (Homo sapiens) (UniProt P11511); test: qHTS assay to identify aromatase inhibitors (AID 743083); details: MCF-7 aro ERE, testosterone-driven ERE luciferase, 24 h; series mostly up to 70.3 µM; also: nearly all actives have a fitted effect of over 55% in size
Sequence of Aromatase (Homo sapiens) (P11511 whole entry, looked up): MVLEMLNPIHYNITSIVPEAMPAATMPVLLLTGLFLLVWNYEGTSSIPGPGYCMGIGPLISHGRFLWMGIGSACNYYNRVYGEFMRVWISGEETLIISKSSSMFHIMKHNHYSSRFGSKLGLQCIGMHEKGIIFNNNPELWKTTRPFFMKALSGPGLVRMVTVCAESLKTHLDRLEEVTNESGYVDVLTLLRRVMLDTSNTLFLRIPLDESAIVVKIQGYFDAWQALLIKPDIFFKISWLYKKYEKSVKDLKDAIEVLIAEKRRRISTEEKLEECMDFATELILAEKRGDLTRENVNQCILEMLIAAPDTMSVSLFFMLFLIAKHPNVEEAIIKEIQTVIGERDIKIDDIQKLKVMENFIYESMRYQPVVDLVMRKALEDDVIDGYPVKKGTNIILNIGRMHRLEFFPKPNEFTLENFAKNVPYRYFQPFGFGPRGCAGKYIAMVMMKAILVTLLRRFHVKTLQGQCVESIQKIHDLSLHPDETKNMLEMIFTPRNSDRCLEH

Sequence of Estrogen receptor (Homo sapiens) (P03372 whole entry, looked up): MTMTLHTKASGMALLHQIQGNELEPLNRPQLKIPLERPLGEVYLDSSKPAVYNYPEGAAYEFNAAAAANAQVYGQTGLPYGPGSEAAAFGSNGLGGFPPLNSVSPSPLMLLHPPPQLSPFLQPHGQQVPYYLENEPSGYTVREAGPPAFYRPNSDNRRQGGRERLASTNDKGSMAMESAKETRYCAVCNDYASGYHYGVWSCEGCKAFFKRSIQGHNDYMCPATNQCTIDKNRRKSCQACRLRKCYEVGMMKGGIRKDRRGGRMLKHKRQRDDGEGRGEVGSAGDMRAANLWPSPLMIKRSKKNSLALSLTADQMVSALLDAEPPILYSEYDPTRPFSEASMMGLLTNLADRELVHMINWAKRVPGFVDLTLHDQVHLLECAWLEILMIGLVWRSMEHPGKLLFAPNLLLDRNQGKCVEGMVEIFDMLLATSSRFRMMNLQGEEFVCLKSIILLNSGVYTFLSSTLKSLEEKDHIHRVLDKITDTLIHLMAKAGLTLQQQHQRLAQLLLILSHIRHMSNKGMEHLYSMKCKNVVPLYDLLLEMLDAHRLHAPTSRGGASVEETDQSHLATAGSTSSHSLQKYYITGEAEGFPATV

Structure (SMILES)	outcome [1]	Potency [2]	Potency [3]	outcome [4]	Potency [5]	Potency [6]	outcome [7]	Potency [8]	Potency [9]	Potency [10]	Potency [11]	Potency [12]	outcome [13]	Potency [14]	outcome [15]	Potency (Aromatase (Homo sapiens))
Cc1c(N)cccc1N	inactive	inactive	14 µM (active)	inactive	inactive	inactive	inactive	inactive	inactive							
CCN(CC)CCNC(=O)COc1ccc(Cl)cc1	inactive		inactive	inactive	inactive		inactive	inactive	inactive	inactive	inactive	inactive	inactive	inactive	inactive	inactive
c1ccc(CN(CC2=NCCN2)c2ccccc2)cc1	inactive	29.8 µM (active)		inactive	inactive		inactive	inactive	inactive		23.7 µM (active)		inactive	inactive	inactive	inactive
